# Measurements taken from PubChem BioAssay (NCI).
# This is part of a sample that, as a whole, favours compounds with a hit. Of some 79,000 tested, about 15% had one in any assay. Values without a mark were called inactive. Activity calls are given as the source filed them. Cut-off read from the data, not from the text of the source: active = growth inhibition above about 70%; inactive = the rest.
# How the values were obtained:
# [1] = NCI Yeast Anticancer Drug Screen. Data for the wt2 strain (AID 169); settings: S. cerevisiae wt2 strain growth inhibition, hits give high values
# In short: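 Yeast cells were exposed to test compounds, and growth inhibition was measured relative to vehicle-treated controls.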
# [2] = NCI Yeast Anticancer Drug Screen. Data for the mlh1 strain (AID 171);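 note: 0% = growth of vehicle-treated control cultures of the same strain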; settings: S. cerevisiae mlh1 strain growth inhibition, hits give high values
# In short: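 Yeast carrying a defined genetic alteration in DNA damage repair or cell cycle control were exposed to test compounds. Growth inhibition was measured relative to vehicle-treated controls.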
# [3] = NCI Yeast Anticancer Drug Screen. Data for the sgs1 strain (AID 173);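 note: 0% = growth of vehicle-only control cultures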; settings: S. cerevisiae sgs1 mutant, hits give high values
# In short: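 Yeast mutant strains carrying defined defects in DNA damage repair or cell cycle control were exposed to test compounds. Growth inhibition was scored against vehicle-treated controls.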
# [4] = NCI Yeast Anticancer Drug Screen. Data for the mlh1 rad18 strain (AID 175); settings: S. cerevisiae mlh1 rad18 strain growth inhibition, hits give high values
# In short: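 Growth inhibition of the yeast strain was measured after compound exposure and expressed relative to vehicle-treated controls. The strain carries defined defects in DNA damage repair.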
# [5] = NCI Yeast Anticancer Drug Screen. Data for the rad52 strain (AID 147);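 note: 0% = growth of vehicle-treated control cultures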; settings: S. cerevisiae rad52 mutant growth inhibition, hits give high values
# In short: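 Yeast strain carrying a DNA damage repair alteration was exposed to test compounds. Growth inhibition was measured relative to vehicle-treated controls.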
# [6] = NCI Yeast Anticancer Drug Screen. Data for the wt1 strain (AID 149);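 note: 0% = growth of vehicle-treated wt1 cultures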; settings: S. cerevisiae wt1 strain (SPY 50644) growth inhibition, hits give high values
# In short: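 Each compound is tested on wt1 yeast and the loss of growth versus vehicle gives the inhibition value.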
# [7] = NCI Yeast Anticancer Drug Screen. Data for the rad50EPP+ strain (AID 151);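 note: 0% = growth of vehicle-treated control cultures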; settings: S. cerevisiae rad50 mutant strain, hits give high values
# In short: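 Yeast strain carrying rad50 alteration (rad50EPP+) exposed to compounds; growth inhibition measured relative to vehicle-treated controls.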
# [8] = NCI Yeast Anticancer Drug Screen. Data for the mgt1 strain (AID 153); settings: S. cerevisiae mgt1 mutant growth inhibition, hits give high values
# In short: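 Yeast mgt1 strain (DNA repair/cell-cycle alteration panel) exposed to compounds; growth inhibition measured relative to vehicle-treated controls.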
# [9] = NCI Yeast Anticancer Drug Screen. Data for the rad50 strain (AID 155);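 note: 0% = growth of vehicle-only cultures of the same strain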; settings: S. cerevisiae rad50 strain growth inhibition, hits give high values
# In short: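 Vehicle-treated cultures provide the reference for the growth inhibition reported for compound-exposed, repair-deficient yeast.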
# [10] = NCI Yeast Anticancer Drug Screen. Data for the mec2-1 strain (AID 157); settings: S. cerevisiae mec2-1 strain, hits give high values
# In short: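 mec2-1 yeast strain, carrying an alteration in DNA damage repair or cell cycle control, was exposed to compounds; growth inhibition was measured relative to vehicle-treated controls.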
# [11] = NCI Yeast Anticancer Drug Screen. Data for the rad14 strain (AID 159);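 note: 0% = growth of vehicle-treated control cultures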; settings: S. cerevisiae rad14 strain growth inhibition, hits give high values
# In short: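 Inhibition of growth is reported for a repair-deficient yeast mutant following compound treatment, calculated relative to cultures that received vehicle.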
# [12] = NCI Yeast Anticancer Drug Screen. Data for the sgs1 mgt1 strain (AID 161);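 note: 0% = growth of cultures given vehicle only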; settings: S. cerevisiae sgs1 mgt1 strain, hits give high values
# In short: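 This yeast growth screen uses a strain with defined DNA-repair lesions; compound-treated growth is compared with vehicle-treated growth.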
# [13] = NCI Yeast Anticancer Drug Screen. Data for the CLN2oe strain (AID 163);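 note: 0% = growth of vehicle-only control cultures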; settings: S. cerevisiae CLN2oe strain, hits give high values
# In short: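 Yeast cells carrying a defined cell-cycle control alteration were exposed to test compounds. Growth inhibition was scored against vehicle-treated control cultures.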
# [14] = NCI Yeast Anticancer Drug Screen. Data for the cln2 rad14 strain (AID 165);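 note: 0% = growth equal to vehicle treated cultures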; settings: S. cerevisiae cln2 rad14 strain, hits give high values
# In short: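 Yeast carrying cln2 and rad14 alterations (cell cycle control and DNA damage repair) were exposed to compounds. Growth inhibition was measured against vehicle-treated controls.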
# [15] = NCI Yeast Anticancer Drug Screen. Data for the bub3 strain (AID 167); settings: S. cerevisiae bub3 mutant strain, hits give high values
# In short: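 Mutant yeast screening strain plus compound; vehicle-treated cultures serve as the 0% inhibition reference.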
# [16] = at 5.0 µM (retest, dose inferred, filed as 0.5)
# [17] = at 50.0 µM (retest, dose inferred, filed as 5.0)
structure (smiles),measurement,setting,value
O=C1c2ccccc2-c2n[nH]c3cccc1c23,growth inhibition,[1]; at 1.2 µM,-20%
same,growth inhibition,[1]; at 3.7 µM,-20%
same,growth inhibition,[1]; at 11.0 µM,2%
same,growth inhibition,[1]; at 33.0 µM,41%
same,growth inhibition,[1]; at 100.0 µM,36%
same,growth inhibition,[2]; at 1.2 µM,-42%
same,growth inhibition,[2]; at 3.7 µM,-38%
same,growth inhibition,[2]; at 11.0 µM,9%
same,growth inhibition,[2]; at 33.0 µM,39%
same,growth inhibition,[2]; at 100.0 µM,58%
same,growth inhibition,[3]; at 1.2 µM,-39%
same,growth inhibition,[3]; at 3.7 µM,-16%
same,growth inhibition,[3]; at 11.0 µM,3%
same,growth inhibition,[3]; at 33.0 µM,35%
same,growth inhibition,[3]; at 100.0 µM,27%
same,growth inhibition,[4]; [16],100% (active)
same,growth inhibition,[4]; [17],100% (active)
same,growth inhibition,[4]; at 50.0 µM,81.1% (active)
CCCCCCCCCCCCCCCCCCOCC(O)COP(=O)(O)OCC1OC(n2cc(F)c(=O)[nH]c2=O)CC1O (centres undefined),growth inhibition,[5]; at 1.2 µM,15%
same,growth inhibition,[5]; at 3.7 µM,16%
same,growth inhibition,[5]; at 11.0 µM,61%
same,growth inhibition,[5]; at 33.0 µM,97% (active)
same,growth inhibition,[5]; at 100.0 µM,97% (active)
same,growth inhibition,[6]; at 1.2 µM,17%
same,growth inhibition,[6]; at 3.7 µM,4%
same,growth inhibition,[6]; at 11.0 µM,-7%
same,growth inhibition,[6]; at 33.0 µM,16%
same,growth inhibition,[6]; at 100.0 µM,93% (active)
same,growth inhibition,[7]; at 1.2 µM,42%
same,growth inhibition,[7]; at 3.7 µM,38%
same,growth inhibition,[7]; at 11.0 µM,70% (active)
same,growth inhibition,[7]; at 33.0 µM,88% (active)
same,growth inhibition,[7]; at 100.0 µM,89% (active)
same,growth inhibition,[8]; at 1.2 µM,30%
same,growth inhibition,[8]; at 3.7 µM,25%
same,growth inhibition,[8]; at 11.0 µM,64%
same,growth inhibition,[8]; at 33.0 µM,98% (active)
same,growth inhibition,[8]; at 100.0 µM,98% (active)
same,growth inhibition,[9]; at 1.2 µM,18%
same,growth inhibition,[9]; at 3.7 µM,-10%
same,growth inhibition,[9]; [16],91% (active)
same,growth inhibition,[9]; at 11.0 µM,54%
same,growth inhibition,[9]; at 33.0 µM,96% (active)
same,growth inhibition,[9]; [17],99% (active)
same,growth inhibition,[9]; at 50.0 µM,87.6% (active)
same,growth inhibition,[9]; at 100.0 µM,98% (active)
same,growth inhibition,[10]; at 1.2 µM,4%
same,growth inhibition,[10]; at 3.7 µM,12%
same,growth inhibition,[10]; [16],51%
same,growth inhibition,[10]; at 11.0 µM,74% (active)
same,growth inhibition,[10]; at 33.0 µM,90% (active)
same,growth inhibition,[10]; [17],99% (active)
same,growth inhibition,[10]; at 50.0 µM,88.5% (active)
same,growth inhibition,[10]; at 100.0 µM,96% (active)
same,growth inhibition,[11]; at 1.2 µM,27%
same,growth inhibition,[11]; at 3.7 µM,9%
same,growth inhibition,[11]; at 11.0 µM,-5%
same,growth inhibition,[11]; at 33.0 µM,63%
same,growth inhibition,[11]; at 100.0 µM,95% (active)
same,growth inhibition,[12]; [16],-34%
same,growth inhibition,[12]; [17],98% (active)
same,growth inhibition,[12]; at 50.0 µM,88.3% (active)
same,growth inhibition,[13]; at 1.2 µM,30%
same,growth inhibition,[13]; at 3.7 µM,28%
same,growth inhibition,[13]; at 11.0 µM,60%
same,growth inhibition,[13]; at 33.0 µM,96% (active)
same,growth inhibition,[13]; at 100.0 µM,99% (active)
same,growth inhibition,[14]; [16],1%
same,growth inhibition,[14]; [17],96% (active)
same,growth inhibition,[14]; at 50.0 µM,89.8% (active)
same,growth inhibition,[15]; at 1.2 µM,14%
same,growth inhibition,[15]; at 3.7 µM,28%
same,growth inhibition,[15]; [16],-12%
same,growth inhibition,[15]; at 11.0 µM,1%
same,growth inhibition,[15]; at 33.0 µM,74% (active)
same,growth inhibition,[15]; [17],91% (active)
same,growth inhibition,[15]; at 50.0 µM,82.3% (active)
same,growth inhibition,[15]; at 100.0 µM,94% (active)
same,growth inhibition,[1]; at 1.2 µM,-57%
same,growth inhibition,[1]; at 3.7 µM,-83%
same,growth inhibition,[1]; at 11.0 µM,58%
same,growth inhibition,[1]; at 33.0 µM,88% (active)
same,growth inhibition,[1]; at 100.0 µM,94% (active)
same,growth inhibition,[2]; at 1.2 µM,32%
same,growth inhibition,[2]; at 3.7 µM,19%
same,growth inhibition,[2]; at 11.0 µM,54%
same,growth inhibition,[2]; at 33.0 µM,96% (active)
same,growth inhibition,[2]; at 100.0 µM,97% (active)
same,growth inhibition,[3]; at 1.2 µM,26%
same,growth inhibition,[3]; at 3.7 µM,19%
same,growth inhibition,[3]; at 11.0 µM,81% (active)
same,growth inhibition,[3]; at 33.0 µM,95% (active)
same,growth inhibition,[3]; at 100.0 µM,97% (active)
same,growth inhibition,[4]; [16],24%
same,growth inhibition,[4]; [17],99% (active)
same,growth inhibition,[4]; at 50.0 µM,91.2% (active)
CC(C)c1ccccc1NC(=O)/C(Cl)=C(\Cl)C(=O)O,growth inhibition,[5]; at 1.2 µM,0%
same,growth inhibition,[5]; at 3.7 µM,1%
same,growth inhibition,[5]; at 11.0 µM,0%
same,growth inhibition,[5]; at 33.0 µM,5%
same,growth inhibition,[5]; at 100.0 µM,99% (active)
same,growth inhibition,[6]; at 1.2 µM,-1%
same,growth inhibition,[6]; at 3.7 µM,-1%
same,growth inhibition,[6]; at 11.0 µM,-1%
same,growth inhibition,[6]; at 33.0 µM,1%
same,growth inhibition,[6]; at 100.0 µM,59%
same,growth inhibition,[7]; at 1.2 µM,2%
same,growth inhibition,[7]; at 3.7 µM,4%
same,growth inhibition,[7]; at 11.0 µM,7%
same,growth inhibition,[7]; at 33.0 µM,21%
same,growth inhibition,[7]; at 100.0 µM,99% (active)
same,growth inhibition,[8]; at 1.2 µM,1%
same,growth inhibition,[8]; at 3.7 µM,3%
same,growth inhibition,[8]; at 11.0 µM,5%
same,growth inhibition,[8]; at 33.0 µM,8%
same,growth inhibition,[8]; at 100.0 µM,94% (active)
same,growth inhibition,[9]; at 1.2 µM,0%
same,growth inhibition,[9]; at 3.7 µM,0%
same,growth inhibition,[9]; [16],0%
same,growth inhibition,[9]; at 11.0 µM,-2%
same,growth inhibition,[9]; at 33.0 µM,11%
same,growth inhibition,[9]; [17],82% (active)
same,growth inhibition,[9]; at 50.0 µM,30.1%
same,growth inhibition,[9]; at 100.0 µM,98% (active)
same,growth inhibition,[10]; at 1.2 µM,1%
same,growth inhibition,[10]; at 3.7 µM,0%
same,growth inhibition,[10]; [16],26%
same,growth inhibition,[10]; at 11.0 µM,1%
same,growth inhibition,[10]; at 33.0 µM,7%
same,growth inhibition,[10]; [17],27%
same,growth inhibition,[10]; at 50.0 µM,6.85%
same,growth inhibition,[10]; at 100.0 µM,99% (active)
same,growth inhibition,[11]; at 1.2 µM,2%
same,growth inhibition,[11]; at 3.7 µM,2%
same,growth inhibition,[11]; at 11.0 µM,4%
same,growth inhibition,[11]; at 33.0 µM,6%
same,growth inhibition,[11]; at 100.0 µM,93% (active)
same,growth inhibition,[12]; [16],-12%
same,growth inhibition,[12]; [17],16%
same,growth inhibition,[12]; at 50.0 µM,2.4%
same,growth inhibition,[13]; at 1.2 µM,1%
same,growth inhibition,[13]; at 3.7 µM,6%
same,growth inhibition,[13]; at 11.0 µM,5%
same,growth inhibition,[13]; at 33.0 µM,2%
same,growth inhibition,[13]; at 100.0 µM,82% (active)
same,growth inhibition,[14]; [16],13%
same,growth inhibition,[14]; [17],63%
same,growth inhibition,[14]; at 50.0 µM,51.6%
same,growth inhibition,[15]; at 1.2 µM,0%
same,growth inhibition,[15]; at 3.7 µM,1%
same,growth inhibition,[15]; [16],9%
same,growth inhibition,[15]; at 11.0 µM,5%
same,growth inhibition,[15]; at 33.0 µM,7%
same,growth inhibition,[15]; [17],77% (active)
same,growth inhibition,[15]; at 50.0 µM,8.1%
same,growth inhibition,[15]; at 100.0 µM,97% (active)
same,growth inhibition,[1]; at 1.2 µM,1%
same,growth inhibition,[1]; at 3.7 µM,0%
same,growth inhibition,[1]; at 11.0 µM,0%
same,growth inhibition,[1]; at 33.0 µM,4%
same,growth inhibition,[1]; at 100.0 µM,88% (active)
same,growth inhibition,[2]; at 1.2 µM,-1%
same,growth inhibition,[2]; at 3.7 µM,1%
same,growth inhibition,[2]; at 11.0 µM,2%
same,growth inhibition,[2]; at 33.0 µM,4%
same,growth inhibition,[2]; at 100.0 µM,66%
same,growth inhibition,[3]; at 1.2 µM,2%
same,growth inhibition,[3]; at 3.7 µM,4%
same,growth inhibition,[3]; at 11.0 µM,5%
same,growth inhibition,[3]; at 33.0 µM,12%
same,growth inhibition,[3]; at 100.0 µM,96% (active)
same,growth inhibition,[4]; [16],21%
same,growth inhibition,[4]; [17],28%
same,growth inhibition,[4]; at 50.0 µM,11.9%
